C8 TRAIL sens: caspase-8 TRAIL sensitization; NB7+C8 cells + TRAIL, ATPlite viability luminescence; inhibition (viability loss, TRAIL sensitization), % at 10 µM; 360,000 compounds, 1% hits;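 active means compounds causing at least 50% loss of cell viability in the single-dose screen, relative to plate controls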
TROY NFkB inh: TROY signaling inhibition | inhibition, % at 10 µM | AID 1347056 | 360,000 compounds, 0.98% hits | Q293 LMP1-TROYcd NF-kB luciferase reporter, 4 h;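 active means compounds whose plate-normalised and pattern-corrected inhibition of the luciferase reporter signal at the single screening dose is 50% or more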
Platelet DG rel: modulates dense granule release in human platelets; 300,000 compounds, 0.22% hits; human platelet-rich plasma, SFLLRN dense granule ATP release, luminescence; inhibition, %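 (compounds screened at 7.5 µM in platelet-rich plasma)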;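 active means mean replicate score, as percent of positive control, at or above 50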
PPC-1+TRAIL kill: compounds killing PPC-1 cancer cells with TRAIL present (potentiator screen, no TRAIL-free arm) | PPC-1 cells + TRAIL, ATPLite viability luminescence | cell killing (% activity), % at 4 µM or 5 µM | 220,000 compounds, 0.41% hits | AID 1443;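 active means cell killing above 50% in the first pass at 4 µM, then a duplicate retest at 5 µM averaging 50% or more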;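 further: plate controls were cells with TRAIL plus DMSO for no effect and medium-only wells lacking cells for full effect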
HSP90 refold inh: HSP90 refolding inhibition in rabbit reticulocyte lysate; luciferase refolding luminescence, 3 h; 290,000 compounds, 0.91% hits; inhibition, % at 5.6 µM;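 active means inhibition above the screen-wide mean plus 3 SD, computed separately per campaign, cut at about 16% in these data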;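 further: 0% = DMSO wells and 100% = 60 µM geldanamycin wells; inhibitors lower the luminescence because luciferase stays unfolded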
TWEAK Fn14 block: blocks TWEAK-Fn14 interaction in a reporter cell assay; inhibition, % at 10 µM; TWEAK-stimulated Fn14 reporter cells, luciferase luminescence, 8 h; AID 1159606; 360,000 compounds, 2% hits; in the data active means inhibition above about 50%
The depositor's hits bear a star; . = not tested or not shown. The list is not random: actives were taken first. Their share in the collection is about 3.5%.

SMILES	C8 TRAIL sens	TROY NFkB inh	Platelet DG rel	PPC-1+TRAIL kill	HSP90 refold inh	TWEAK Fn14 block
CC(=O)C1=C(O)C(=O)N(CCC(=O)O)C1c1ccccc1Cl (stereo not given)	-1	-19	-6	9	5	59*
CCCCCCC1CC(=O)NC(=O)N1 (stereo not given)	19	-7	-3	8	6	-7
CCC(=O)c1ccc(OCC(=O)NNC(=O)c2cc(C)oc2C)cc1	8	-3	.	.	.	22
OCC[C@@H]1C[C@H](O)[C@@H](O)[C@]2(OCc3cc(C(F)(F)F)ccc32)O1	5	-2	.	.	.	9
CC(C)n1cc(/C=C2\NC(=O)N(c3cccc(Cl)c3)C2=O)c2ccccc21	1	12	-2	-1	0	19
O=S1(=O)CC2SC(=S)N(Cc3ccccc3)C2C1 (stereo not given)	-3	1	2	-13	0	-1
COc1ccccc1C(C[N+](=O)[O-])c1c(N)n(C)c(=O)n(C)c1=O (stereo not given)	4	31	19	10	-3	52*
O=C(COC(=O)COc1ccc(Cl)cc1)NCCNC(=O)COC(=O)COc1ccc(Cl)cc1	-16	5	8	.	.	9
C#Cc1ccc(NC(=O)C2(C)CCN2C(=O)C2(c3ccccc3)CCCC2)cc1 (stereo not given)	86*	26	.	.	.	21
O=C1/C(=C/c2ccc(O)cc2)CCc2ccc([N+](=O)[O-])cc21	24	-13	-9	17	0	-50
COc1cccc(CNC(=O)CC(NC(=O)c2ccccc2)c2ccccc2)c1 (stereo not given)	-3	3	0	.	.	-8
COc1ccc(N=C2SC(CC(=O)Nc3cccc(Cl)c3)C(=O)N2Cc2ccco2)cc1 (stereo not given)	-14	9	0	9	2	53*
CC(NC(=O)C1CCCN(S(=O)(=O)N2CCOCC2)C1)c1ccccc1 (stereo not given)	-18	0	-6	.	-2	4
CC(C)C[C@H]1CNC(=S)N1CC1CCN(CCCC2CCCC2)CC1	3	4	.	.	.	-10
COc1cc2c(cc1OC)-c1cc(Nc3ccccc3)nc(=O)n1CC2	-8	4	131*	-5	13	-32
Oc1c(C=Nc2ccccc2Cl)[nH]c2ccccc12	5	52*	-1	7	3	26
CC(C)c1cccc(-c2ccc3c(c2)S(=O)(=O)c2cccc(C(=O)NCc4ccccc4Cl)c2C3=O)c1	68*	1	.	.	.	-81
COc1ccc(CN2C3CCCC2CC(NC(=O)Nc2ccccc2C)C3)cc1 (stereo not given)	34	13	2	15	6	62*
CC(=O)OCC(=O)C1(O)CCC2C3CCC4=CC(=O)CCC4(C)C3(F)C(O)CC21C (stereo not given)	13	19	.	.	.	3
Cc1ccc(NC(=O)c2ccc3c(c2)OCCO3)cc1S(=O)(=O)Nc1cccc(Cl)c1	19	59*	-12	11	4	62*
O=C(O)/C=C/C(=O)NNC(=O)c1cc(-c2ccccc2)n[nH]1	51*	-20	-2	22	1	10
Cc1ccc(C(=O)NCCN2C3=NC[C@H](C(C)C)N3C[C@H]2Cc2ccc(O)cc2)cc1Br	-1	-16	7	11	1	-20
C=C1C(=O)[C@@]23[C@H](O)C[C@@H]4C(C)(C)CC[C@H](O)[C@]4(C)[C@@H]2C[C@H](O)[C@@H]1[C@H]3O	6	10	8	-3	-1	60*
CCOC(=O)c1ccc(NC(=O)c2nc[nH]c2C(=O)NCCNC(=O)c2[nH]cnc2C(=O)Nc2ccc(C(=O)OCC)cc2)cc1	92*	3	.	.	.	6
O=C(Nc1ccc(N2CCN(C(=O)c3cccs3)CC2)cc1)c1ccc([N+](=O)[O-])o1	94*	-11	-7	.	-3	5
SMILES	C8 TRAIL sens	TROY NFkB inh	Platelet DG rel	PPC-1+TRAIL kill	HSP90 refold inh	TWEAK Fn14 block
COc1cc(F)ccc1-c1cc(C(=O)Nc2ccc(NC(C)=O)cc2)[nH]n1	12	-19	.	.	.	-2
Cc1sc2ncnc(N3CCC(C(=O)Nc4ccccc4C(C)(C)C)CC3)c2c1C	19	53*	0	.	.	74*
O=C1Cc2c([nH]c3ccc(Br)cc23)-c2ccccc2N1	34	4	.	.	.	79*
COc1cccc(NC(=S)/C(=C(\[O-])c2ccc(OC(F)F)cc2)[n+]2ccccc2)c1	10	-48	1	3	2	32
CC(C)(C)c1ccc(/C=C(\c2nc3ccccc3[nH]2)S(=O)(=O)c2ccccc2)cc1	21	46	-2	.	.	95*
COc1cc(NC(=S)NCCC(c2ccccc2)c2ccccc2)c(OC)cc1Cl	22	53*	0	7	5	30
O=C(c1ccccc1)C1C(=O)c2ccccc2C1=O	13	8	-2	-8	2	-6
Cn1c(N)c(C(=O)Nc2ccc(-c3ccccc3)cc2)sc1=S	2	35	-38	43	6	9
COc1ccc2nc(NC(=O)CN3CCN(C)CC3)sc2c1	7	54*	-9	-2	3	-6
Cc1cc(C(=O)NC2CCCc3c2cnn3-c2ccc(C(C)(C)C)cc2)nn1C (stereo not given)	18	39	-7	.	-3	61*
COc1ccccc1CNC(=O)C(=O)NCC1CCCN1S(=O)(=O)c1cc(C)ccc1C (stereo not given)	-17	6	.	.	.	8
O=C(NCc1ccc(Cl)cc1)c1ccc2ccccc2n1	-3	-54	18	.	-2	21
COc1ccc(N2CC(C(=O)NCc3cccnc3)CC2=O)cc1 (stereo not given)	-13	.	-2	10	-2	75*
CCOC(=O)CSc1nc2sc(C)c(C)c2c(=O)[nH]1	-3	4	0	13	-3	3
O=C(C(=Cc1ccc(F)cc1)c1ccccc1)c1ccc(O)cc1	-7	23	.	.	.	3
CC(C)Cc1cc(C(=O)Nc2sc3c(c2C#N)CCC3)no1	-3	-8	1	0	0	-34
Cc1cc(=O)c(C(=O)OC(C)C(=O)NC(N)=O)nn1-c1ccc(Cl)cc1 (stereo not given)	4	-14	-4	.	2	6
O=C(CSC1=N/C(=C/c2ccc(Cl)c(Cl)c2)C(=O)N1c1ccccc1F)NC1CC1	13	18	8	21	0	61*
COc1cc2c3nnc(-c4ccc(F)cc4)c-3cn(Cc3cccc(C)c3)c2cc1OC	59*	-36	9	16	1	-373
CC(Oc1cccc(Cl)c1)C(=O)Nc1cc(S(=O)(=O)N2CCCCC2)ccc1N1CCOCC1 (stereo not given)	18	-3	7	.	.	-4
N#C/C(=N\Nc1ccc(S(=O)(=O)N2CCc3ccccc32)cc1)C(N)=S	23	72*	-1	-6	3	58*
CNc1ncnc(Sc2nc(N)nc3nc[nH]c23)c1[N+](=O)[O-]	74*	2	.	.	.	27
OCCCNc1ncnc2sc3c(c12)CCN(Cc1ccccc1)C3	-7	36	11	.	4	69*
O=C1OC(/C(=C\Nc2ccc(F)cc2F)[N+](=O)[O-])c2ccccc21 (stereo not given)	-4	0	-6	15	1	51*
Cc1ccc(-n2cc(C(=O)c3cc(Cl)ccc3O)cc(C#N)c2=O)cc1	11	20	0	11	0	1
Cc1nnc(NC(=O)CCS(=O)(=O)c2ccccc2)s1	1	-14	-3	.	2	14
C=CCN(C(=O)CC(NC(C)=O)c1ccccc1)c1nc(-c2ccc(S(C)(=O)=O)cc2)cs1 (stereo not given)	8	1	-13	.	1	0
O=C1CC(c2ccccc2)Sc2nc3ccccc3n21 (stereo not given)	27	49	0	21	1	34
CC(=O)Nc1ccc(NC(=O)COC(=O)c2c(-c3ccccc3)noc2C)cc1	-8	10	.	.	.	15
